# Screening results from PubChem.
# BCLXL inh: inhibitors of human Bcl-xL, primary screen, biochemical, fluorescence polarization, HTS; GST-Bcl-xL / FITC-Bim BH3 peptide fluorescence polarization; Bcl-2-like protein 1 (Homo sapiens), Q07817; actives 0.7% (n = 320,000); inhibition, % at 10.9 µM;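 active means inhibition above the mean of all tested compounds plus 3 SD, cutoff set per campaign, cut at about 30% in these data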;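 further: 0% = DMSO wells and 100% = unlabeled Bim-BH3 peptide competitor; inhibitors lower millipolarization by displacing the labeled peptide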
# Target sequence (Q07817 whole entry, looked up): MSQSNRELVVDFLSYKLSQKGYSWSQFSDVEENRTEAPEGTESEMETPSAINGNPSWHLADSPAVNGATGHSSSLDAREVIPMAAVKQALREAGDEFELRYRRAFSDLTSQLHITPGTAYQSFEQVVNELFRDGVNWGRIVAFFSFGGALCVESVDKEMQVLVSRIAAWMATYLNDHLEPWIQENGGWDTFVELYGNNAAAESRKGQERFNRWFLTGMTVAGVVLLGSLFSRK
# GLD-1 TGE inh: GLD-1/TGE RNA complex disruptors, primary screen, biochemical, fluorescence polarization | AID 2280, 2010 | inhibition, % at 5.96 µM | purified GLD-1 + fluorescein TGE RNA | actives 0.44% (n = 320,000) | Female germline-specific tumor suppressor gld-1 (Caenorhabditis elegans), Q17339;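 active means percent inhibition above a per-plate cutoff, the plate mean of test compounds plus 3 SD, cut at about 30% in these data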;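 further: 0% = DMSO wells with GLD-1 and probe and 100% = wells lacking GLD-1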
# MCL1 BIM primary: inhibitors of MCL1 binding to BIM-BH3, primary screen, biochemical, fluorescence polarization | actives 0.68% (n = 320,000) | GST-MCL1 / FITC-Bim-BH3 fluorescence polarization | Induced myeloid leukemia cell differentiation protein Mcl-1 (Homo sapiens), Q07820 | AID 2057, 2009 | inhibition, % at 10.9 µM;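 active means inhibition above the mean inhibition of all tested compounds plus 3 SD, set per campaign, cut at about 40% in these data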;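 further: 0% = DMSO wells and 100% = unlabeled Bim-BH3 peptide control; higher means more loss of mP so more displacement of Bim peptide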
# MEX-5 binding: MEX-5 zinc finger RNA-binding disruptors – biochemical, C. elegans, fluorescence polarization, MLPCN library, primary screen | AID 1832, 2009 | actives 0.38% (n = 300,000) | MEX-5/FITC-TCR2 RNA binding; hits give low values | activity score (negative = inhibition of binding), % at 10 µM | Zinc finger protein mex-5 (Caenorhabditis elegans), Q9XUB2;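 active means inhibition past about -25% in most replicates, and total fluorescence under double the plate's negative control median, limit read from the data; inconclusive means replicates evenly split on the limit, or fluorescence at least double controls; inactive means too little inhibition in most replicates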;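 further: 0% = DMSO and -100% = 5 µM competing unlabeled TCR2 RNA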
# Target sequence (Q9XUB2 whole entry, looked up): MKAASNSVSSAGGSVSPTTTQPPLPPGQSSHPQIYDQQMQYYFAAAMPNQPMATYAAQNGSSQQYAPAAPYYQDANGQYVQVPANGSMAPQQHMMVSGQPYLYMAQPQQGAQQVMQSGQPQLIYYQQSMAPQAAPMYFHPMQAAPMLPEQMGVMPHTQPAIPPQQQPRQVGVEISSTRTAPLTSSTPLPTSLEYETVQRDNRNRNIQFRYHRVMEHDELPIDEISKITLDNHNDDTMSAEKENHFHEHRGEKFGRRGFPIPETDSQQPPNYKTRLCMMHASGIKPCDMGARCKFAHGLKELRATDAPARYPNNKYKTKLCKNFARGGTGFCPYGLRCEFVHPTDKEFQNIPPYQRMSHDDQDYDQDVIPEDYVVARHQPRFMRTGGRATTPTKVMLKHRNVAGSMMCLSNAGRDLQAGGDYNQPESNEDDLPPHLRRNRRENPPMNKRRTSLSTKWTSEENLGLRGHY
# EBV gp42 inh: Epstein-Barr virus gp42 inhibitors, primary screen, biochemical, uHTS, fluorescence polarization; Glycoprotein 42 (Epstein-Barr virus (strain AG876)), Q1HVG2; Fluorescence polarization binding assay, mP read-out; inhibition, % (tested at 21.74 µM); actives 0.42% (n = 220,000); in the data active means inhibition above about 50%
# BCLXL inh confirm: Bcl-xL inhibitors blocking Bim BH3 binding, confirmation, counter-screen for MCL1 inhibitor project, biochemical, fluorescence polarization; shares compounds with MCL1 BIM primary; GST-Bcl-xL / FITC-Bim BH3 peptide FP binding; inhibition, % at 10.9 µM; actives 54% (n = 1,700); AID 2166, 2009;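 active means inhibition above a cutoff equal to the mean inhibition of all tested compounds plus 3 SD, cut at about 30% in these data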;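 further: 0% = DMSO wells and 100% = unlabeled Bim BH3 control peptide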
# MCL1 inh confirm: inhibitors of MCL1 binding to BIM-BH3, confirmation, biochemical, fluorescence polarization, triplicate | shares compounds with MCL1 BIM primary | actives 61% (n = 1,700) | GST-MCL1 / FITC-Bim-BH3 fluorescence polarization | inhibition, % at 10.9 µM | AID 2168, 2009;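 active means inhibition above the average of all tested compounds plus 3 SD, cut at about 40% in these data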;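 further: 0% = DMSO wells and 100% = unlabeled Bim-BH3 control peptide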
# * marks the source's active call; other numbers are inactive results; ? = inconclusive; . = not tested or not shown; + = active, no number. A selection: hits, their analogues and other compounds. The true share with any hit is near 1.3%.
SMILES,BCLXL inh,GLD-1 TGE inh,MCL1 BIM primary,MEX-5 binding,EBV gp42 inh,BCLXL inh confirm,MCL1 inh confirm
COc1ccc(OC)c(N2C(=O)[C@@H]3C(c4ccccc4Cl)=NO[C@@H]3C2=O)c1,12.2,3.0,52.6*,-4.1,0.2,15.6,37.6
COc1ccc(Cl)cc1N(CC(=O)N1CCC(C)CC1)S(C)(=O)=O,1.1,-3.1,65.3*,2.0,-7.2,10.6,16.7
CC(C)CN(C(=O)c1ccc(S(=O)(=O)N2CCOCC2)cc1)C1CCS(=O)(=O)C1 (centres undefined),3.1,-3.8,3.2,-0.9,.,.,.
CCOc1ccc(N2CC(C(=O)Nc3cccnc3)CC2=O)cc1 (centres undefined),1.9,3.4,5.3,0.7,.,.,.
O=C1C2C3C=CC(C3)C2C(=O)N1c1ccccc1 (centres undefined),2.9,-2.1,0.2,1.5,2.1,.,.
Cc1cccnc1NC(=O)Nc1ccccc1,2.9,-1.2,-1.7,0.6,-3.1,.,.
C=CCNC(=O)/C(C#N)=C/c1c(N2CCN(c3ccccc3)CC2)nc2c(C)cccn2c1=O,12.7,2.5,10.1,-3.3,.,.,.
CCN(C(=O)c1coc(=O)c(Br)c1)c1ccc2c(c1)OCO2,58.3*,17.6,61.8*,-12.1,32.3,109.8*,122.5*
Cc1ccc(S(=O)(=O)N2CCC(N3CCN(C)CC3)CC2)cc1Cl,4.1,2.9,0.8,1.3,.,.,.
O=C(NNc1cc(N2CCOCC2)nc(N2CCOCC2)n1)C12CC3CC(CC(C3)C1)C2,-0.3,8.6,-1.6,2.8,5.5,.,.
CN(C)c1nc(-c2cn(CCC#N)c3ccccc23)cs1,65.2*,34.4*,68.7*,-4.6,.,34.4*,49.0*
CC1(C)CC(=O)C2=C(C1)OC(N)=C(C#N)[C@@H]2c1ccccc1[N+](=O)[O-],163.2*,112.9*,194.3*,-68.0*,54.0*,35.5*,45.5*
Cc1ccc2c(ccc[n+]2CC(=O)c2ccccc2)c1,23.9,-19.7,20.1,-2.9,13.0,.,.
O=C(c1cc(C2CC2)nc2ccc(Br)cc12)N1N=C(C(F)F)CC1(O)C(F)F (centres undefined),5.0,2.9,3.0,-0.1,9.6,.,.
COCCn1cc(-c2csc(N)n2)c2ccccc21,54.1*,26.0,60.0*,-13.0,.,15.8,14.4
Oc1oc(-c2ccc(Br)cc2)nc1/C=N/c1ccccn1,2.8,2.1,68.8*,-2.1,-16.2,4.8,4.3
O=c1nc2n(c3ccc(Br)cc13)CCS2,-0.3,-3.5,-0.5,0.2,-2.6,.,.
N#Cc1cc(Oc2cccc3cccnc23)c(-n2nnc3ccccc32)cc1C#N,142.9*,44.5*,139.0*,-3.4,11.8,17.2,24.7
COc1ccc2[nH]c3c(c2c1)CCNC3c1ccc([N+](=O)[O-])o1 (centres undefined),87.2*,37.2*,96.1*,-50.3*,.,79.4*,101.3*
CC(=O)N(c1ccccc1C)C1CCCC1,4.0,-4.4,-3.2,-1.6,-13.8,.,.
COC(=O)CCC(=O)OC1(C)C(=O)C2=CN(C3CC3)C(c3ccc(OC)cc3)=CC2=C(Br)C1=O (centres undefined),25.3,8.7,24.6,-6.6,.,.,.
O=C1C2CC=C(Cl)CC2C(=O)N1CCCCCCN1C(=O)C2CC=C(Cl)CC2C1=O (centres undefined),29.9,14.9,40.2*,-28.4*,63.4*,32.7*,55.1*
CC(=O)c1cc(NC(=O)c2cccc(C(F)(F)F)c2)c(=O)oc1C,8.0,-6.7,5.4,-0.7,-4.3,.,.
Nc1ncnc2oc(-c3ccco3)c(-c3ccco3)c12,36.2*,8.2,95.1*,-18.3,44.6,40.0*,93.1*
CCCCn1c(SCC(=O)Nc2ccc3c(c2)CCC3)nc2ccccc2c1=O,4.1,0.9,0.5,-1.1,-4.8,.,.
SMILES,BCLXL inh,GLD-1 TGE inh,MCL1 BIM primary,MEX-5 binding,EBV gp42 inh,BCLXL inh confirm,MCL1 inh confirm
Cc1ccc(C(C)C)c(OCC(=O)NNCC(=O)Nc2cccc(F)c2)c1,.,5.2,.,.,.,.,.
C#CCN1c2ccccc2Sc2cccnc21,+,92.5*,+,-10.6,.,26.6,38.9
COc1cc([N+](=O)[O-])cc2sc(NC(C)=O)nc12,-1.1,-14.8,0.8,-0.2,-12.5,.,.
CN(CCc1ccccc1)C1CCCN(S(=O)(=O)c2cccc(F)c2)C1 (centres undefined),4.7,1.1,0.1,-0.4,.,.,.
Nc1nnc(-c2ccco2)s1,4.5,1.4,7.4,-1.8,-21.1,.,.
Cc1cc(OCC(=O)NNC(=O)c2cccs2)ccc1Br,-6.1,-3.9,0.4,1.5,.,.,.
C/C(=C\c1ccc2c(c1)OCO2)C1Nc2cccc3cccc(c23)N1,16.4,4.7,17.8,.,.,.,.
CC1(C)CC(=O)C(CC(=O)NC2CCCc3ccccc32)C(=O)C1 (centres undefined),6.7,0.8,5.5,-0.6,-9.2,.,.
O=C(COC(=O)c1ccc([N+](=O)[O-])s1)Nc1ncc(C(F)(F)F)cc1Cl,13.1,1.9,+,-1.9,34.5,11.8,15.8
CC(=O)OCC1=C(C(=O)O)N2C(=O)C(NC(=O)CCn3nc(C(F)(F)F)c(Br)c3C3CC3)C2SC1 (centres undefined),9.2,-0.9,65.1*,-3.7,-6.4,23.7,96.4*
O=c1[nH]c(-[n+]2ccccc2)c(/C=N/N=C(\[O-])c2ccccc2)s1,13.1,14.8,16.3,-4.5,-0.8,.,.
CC(C)C1Cc2c(C#N)c(N)sc(=S)c2CO1 (centres undefined),66.8*,65.9*,63.8*,2.0,20.4,22.9,16.6
CC(C)n1c(SCC(=O)Nc2nncs2)nnc1-c1ccco1,11.6,3.7,40.6*,0.0,.,13.7,45.3*
Cc1cc2cc(CNC(=O)Cc3cccs3)ccc2n1C,11.6,22.9,13.2,-0.5,1.7,.,.
Cc1ccc(-c2csc(-c3c[nH]c4ccccc34)n2)c(C)c1,3.9,8.4,89.2*,1.4,12.2,0.7,-0.6
